We go through 40 compounds from PubChem BioAssay (Tox21).

A number with no mark means an inactive call. Active and inactive are the calls of the source. Calls follow the shape of the dose curve; as a rule, active = well fitted activation curve with a large enough effect in the repeat runs; inconclusive = weak or mixed curves; inactive = flat fitted curve, though single readings scatter.
% is scaled to controls: 0 for no effect and ±100 for the full control effect.

A short description of the experiment: A CellTox Green Cytotoxicity Assay to monitor cytotoxicity in HepG2 cells - 0 hour (AID 1224882). Also: nearly all actives have a fitted effect of over 35% in size. To be noted: CellTox Green fluorescence; series mostly up to 76.8 µM. The source says:
National Center for Advancing Translational Sciences [NCATS]
NIH Chemical Genomics Center [NCGC]
U.S. Environmental Protection Agency [EPA]
National Institutes of Environmental Health Sciences [NIEHS]
National Toxicology Program [NTP]
Cell-based models are critical for drug discovery. Determining the natural cytotoxic effects resulting from test compounds is an essential research activity. A CellTox Green Cytotoxicity Assay to monitor cytotoxicity in real time of continues cell culture during 40 hours of the compound treatment was used to screen Tox21 10K library compounds in HepG2 cells. CellTox Green Cytotoxicity Assay is a nonlytic, homogeneous, biofluorescent method to measure cytotoxicity in cell culture after experimental manipulation. The assay system uses a proprietary asymmetric cyanine dye that is excluded from viable cells but preferentially stains the dead cell's DNA. […] Viable cells produce no appreciable increases in fluorescence. Therefore, the fluorescence signal produced by the binding interaction with dead cell DNA is proportional to cytotoxicity.
The mixture of HepG2 cell suspension and reagents were dispensed at 600cells/6 ul/well in 1536-well tissue culture treated black solid bottom plates using a Multidrop dispenser. After the assay plates were incubated at a 37 C/5% CO2 incubator for 5 hours, 23 nL of compounds dissolved in DMSO, positive and negative controls was transferred to the assay plate by a pintool work station. The plates were incubated at 37 C for 40 hours. The fluorescence intensity were measured at 0h, 8h, 16h, 24h, 32h and 40h time points using ViewLux plate reader during compound treatment.
Regarding `Clc1nc(Cl)nc(Nc2ccccc2Cl)n1`, the call was inactive.
As for `Cc1ccc2c(c1)C1CN(C)CCC1N2` (stereo not given), the cytotoxicity was -0.534% [at 15.8 µM].
As for `OP(O)c1ccccc1`, the call was inactive.
The same measure, in the same setting: as for `COC1=CC(=O)O[C@@H](/C=C/c2ccccc2)C1`, the entry is “inactive”.
With `CC[C@H](O)C(C[C@H](C)N(C)C)(c1ccccc1)c1ccccc1`, the outcome was inactive.
`CCC1(c2cccc(O)c2)CCCCN(C)C1` (stereo not given): the outcome was inactive.
The same measure, in the same setting: then `ClCC1CO1` (stereo not given), with “inactive”.
`CCCCCCC(=O)CCCCCC/C=C/C[C@@H](O)[C@H](O)[C@@](N)(CO)C(=O)O`: the cytotoxicity is -17.7% [at 15.8 µM].
Consider `BrCCc1ccccc1`, for which the compound was called inactive.
On to `COc1ccccc1OC`, for which the compound was called inactive.
Still for that read-out and setting: as for `CCNP(=S)(OC)O/C(C)=C/C(=O)OC(C)C` (stereo not given), the entry is “inactive”; as for `c1ccc2c(c1)CCNC2`, “inactive”.
Same read-out and setting: as for `CCCOc1nn(C(=O)NS(=O)(=O)c2ccccc2C(=O)OC)c(=O)n1C`, the entry is “inactive”.
The same measure, in the same setting: then `CN(C)CCN(C)C`, with “inactive”; and `O=C(NC(O)C(Cl)(Cl)Cl)NC(O)C(Cl)(Cl)Cl` (stereo not given), with “inactive”.
Consider `CCN1CCCC1CNC(=O)C(O)(c1ccccc1)c1ccccc1` (stereo not given), for which the outcome was inactive.
On the same count and under the same terms, as for `Cn1c(N)nc2c3cccnc3ccc21`, the entry is “inactive”; as for `CCOC(=O)C(SP(=S)(OC)OC)c1ccccc1` (stereo not given), “inactive”.
Still for that read-out and setting: as for `CC(C)(C)c1cc(O)ccc1O`, the entry is “inactive”; as for `CC(Cc1ccccc1)NCCn1cnc2c1c(=O)n(C)c(=O)n2C` (stereo not given), “inactive”; as for `COc1ccc2c(C(=O)c3ccc(Cl)cc3)c(C)n(CC(=O)O)c2c1`, “inactive”.
Still for that read-out and setting: then `O=[N+]([O-])CCO`, with “inactive”; and `O=C(O)C(Cl)Br` (stereo not given), with “inactive”.
As for `CC[C@@H](CO)NC(=O)[C@@H]1C=C2c3cccc4c3c(cn4C)C[C@H]2N(C)C1`, the compound was called inactive.
Still for that read-out and setting: as for `C=CC1(C)OC(=O)N(c2cc(Cl)cc(Cl)c2)C1=O` (stereo not given), the entry is “inactive”; as for `CC(C)(O)C(Cl)(Cl)Cl`, “inactive”.
The same measure, in the same setting: then `CCOc1cc(OP(=S)(OC)OC)nc(CC)n1`, with “inactive”; and `COP(=O)(O)OC`, with “inactive”.
Turning to `O=C(Cl)C(Cl)(Cl)Cl`, the compound was classed as inactive.
Still for that read-out and setting: as for `N=C(N)[Se]`, the entry is “inactive”.
Consider `CN(C)C1CCCCC1`, for which the call was inactive.
On the same count and under the same terms, as for `CC[C@@H](CO)NC(=O)[C@@H]1C=C2c3cccc4[nH]cc(c34)C[C@H]2N(C)C1`, the entry is “inactive”.
For the compound `BrCc1ccc(Br)cc1`, the result was inactive.
On the same count and under the same terms, then `CCOC(=O)c1ncn2c1CN(C)C(=O)c1c(I)cccc1-2`, with “inactive”; and `O=c1[nH]c2ccccc2n1C1CCNCC1`, with “inactive”.
For `O=C(Cl)c1ccccc1`, the outcome was inactive.
Still for that read-out and setting: as for `CCN[C@@H](C)Cc1cccc(C(F)(F)F)c1`, the entry is “inactive”.
On the same count and under the same terms, as for `CC(C)(C)C(=O)C(Cl)Cl`, the entry is “inactive”.
For `CC(=O)OCC1=C(C(=O)O)N2C(=O)[C@@H](N)[C@H]2SC1`, the cytotoxicity is -8.52% [at 15.8 µM].
Consider `C[C@H](N)C(=O)c1ccccc1`, for which the outcome was inactive.
